Laboratory results taken from PubChem BioAssay (Tox21).
Inconclusive results are not listed. Calls of active or inactive are those of the source. Unless noted, the call rests on the fitted dose curve; in most records, active means well fitted curve in the direction sought with a large enough effect in the repeat runs; inconclusive means weak or mixed curves; inactive means no such curve, though single readings can be large; an effect the other way counts as inactive or inconclusive.

Assays:
[1] = target: Aryl hydrocarbon receptor (Homo sapiens) (UniProt P35869); test: qHTS assay to identify small molecule that activate the aryl hydrocarbon receptor (AhR) signaling pathway (AID 743085);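 further: HG2L7.5c1 human HepG2 liver cells with stably integrated DRE-driven firefly reporter; series mostly up to about 70 µM; nearly all actives have a fitted effect of over 15% in size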
How it was run: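 AhR agonist activity is inferred from enhanced light output of a DRE-controlled firefly luciferase reporter in HepG2 cells, measured with ONE-Glo following 24 h treatment at 37C.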

[2] = qHTS assay to identify small molecule that activate the aryl hydrocarbon receptor (AhR) signaling pathway - cell viability counter screen (AID 743086);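 further: HepG2 liver cells carrying the AhR DRE luciferase reporter; series mostly up to about 70 µM; nearly all actives have a fitted effect of over 45% in size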
How it was run: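 HepG2-AhR-luc (HG2L7.5c1) cells, 4000/well, were preincubated 5 h at 37C, exposed to compound in qHTS format for 24 hr at 37C, then given CellTiter-Fluor for 30 min; viability was read as fluorescence in the reporter wells.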

[3] = target: Peroxisome proliferator-activated receptor gamma (Homo sapiens) (UniProt P37231); test: qHTS assay to identify small molecule agonists of the peroxisome proliferator-activated receptor gamma (PPARg) signaling pathway (AID 743094; active means well fitted activation curve with a large enough effect in the signal ratio in the repeat runs, not every such curve was filed as active; the % refers to the signal ratio)
How it was run: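 Beta-lactamase FRET fluorescence was the read-out after a 1 h room-temperature substrate step, following 17 h compound treatment at 37C of HEK293H cells expressing a UAS-driven bla reporter responsive to PPARg.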

[4] = target: Peroxisome proliferator-activated receptor gamma (Homo sapiens) (UniProt P37231); test: qHTS assay to identify small molecule antagonists of the peroxisome proliferator-activated receptor gamma (PPARg) signaling pathway (AID 743191; calls by dose curve; further: series mostly up to about 63 µM; nearly all actives have a fitted effect of over 30% in size)
How it was run: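 GeneBLAzer PPARg UAS-bla HEK293H cells carrying a UAS-driven beta-lactamase reporter were plated at 3000 cells/well, preincubated 5 h at 37C, then given compound for 17 h at 37C; LiveBLAzer B/G FRET substrate was read after 1 h at room temperature.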

[5] = qHTS assay for small molecule agonists of the antioxidant response element (ARE) signaling pathway (AID 743202; active means well fitted activation curve with a large enough effect in the signal ratio in the repeat runs, not every such curve was filed as active; the % refers to the signal ratio)
How it was run: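 Compounds delivered in DMSO to ARE-bla HepG2 cells (2,000 cells/well, pre-incubated 5 h) and left 16 h at 37 C. LiveBLAzer B/G FRET substrate then added for 2 h at RT before fluorescence reading.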

[6] = qHTS assay for small molecule agonists of the antioxidant response element (ARE) signaling pathway - cell viability counter screen (AID 743203; calls by dose curve; further: nearly all actives have a fitted effect of over 55% in size)
How it was run: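 HepG2 cells carrying ARE-driven beta-lactamase; 2,000 cells/well; 5 hrs plating; compound pinned from DMSO; 16 hrs 37C/5% CO2; CellTiter-Glo added; 30 min RT; luminescence.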

[7] = qHTS assay for small molecule activators of the heat shock response signaling pathway - cell viability counter screen (AID 743209); further: nearly all actives have a fitted effect of over 50% in size
How it was run: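 Luminescence from CellTiter-Glo, added after the beta-lactamase FRET read, gave the viability signal. Cells were HSE-bla HeLa treated with DMSO-dissolved compounds for 5 h at 37 C following overnight plating.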

[8] = qHTS assay to identify small molecule agonists of the peroxisome proliferator-activated receptor delta (PPARd) signaling pathway - cell viability counter screen (AID 743211); further: nearly all actives have a fitted effect of over 55% in size
How it was run: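 qHTS cell viability: PPARd-bla HEK293H; 17 h cpd, 37C; CellTiter-Glo, luminescence at 30 min RT.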

[9] = qHTS assay to identify small molecule antagonists of the peroxisome proliferator-activated receptor gamma (PPARg) signaling pathway - cell viability counter screen (AID 743194); further: nearly all actives have a fitted effect of over 55% in size
How it was run: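 PPARg-UAS-bla HEK293H cells were plated, rested 5 h at 37 C, then treated with compounds plus rosiglitazone (50 nM final) for 17 h at 37 C; viability was then read by CellTiter-Glo luminescence after 30 min at room temperature.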

[10] = qHTS assay for small molecule activators of the heat shock response signaling pathway (AID 743210; active means well fitted activation curve with a large enough effect in the signal ratio in the repeat runs, with a control signal flat, not every such curve was filed as active; the % refers to the signal ratio;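 further: HeLa cells with beta-lactamase reporter driven by heat shock elements; series mostly up to about 63 µM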)
How it was run: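 Reporter gene assay: HeLa cells stably bearing an HSE-bla construct, compound treatment 5 h at 37 C, LiveBLAzer substrate 2.5 h at RT, fluorescence intensity.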

Measured: Potency

Sequence of Aryl hydrocarbon receptor (Homo sapiens) (P35869 whole entry, looked up): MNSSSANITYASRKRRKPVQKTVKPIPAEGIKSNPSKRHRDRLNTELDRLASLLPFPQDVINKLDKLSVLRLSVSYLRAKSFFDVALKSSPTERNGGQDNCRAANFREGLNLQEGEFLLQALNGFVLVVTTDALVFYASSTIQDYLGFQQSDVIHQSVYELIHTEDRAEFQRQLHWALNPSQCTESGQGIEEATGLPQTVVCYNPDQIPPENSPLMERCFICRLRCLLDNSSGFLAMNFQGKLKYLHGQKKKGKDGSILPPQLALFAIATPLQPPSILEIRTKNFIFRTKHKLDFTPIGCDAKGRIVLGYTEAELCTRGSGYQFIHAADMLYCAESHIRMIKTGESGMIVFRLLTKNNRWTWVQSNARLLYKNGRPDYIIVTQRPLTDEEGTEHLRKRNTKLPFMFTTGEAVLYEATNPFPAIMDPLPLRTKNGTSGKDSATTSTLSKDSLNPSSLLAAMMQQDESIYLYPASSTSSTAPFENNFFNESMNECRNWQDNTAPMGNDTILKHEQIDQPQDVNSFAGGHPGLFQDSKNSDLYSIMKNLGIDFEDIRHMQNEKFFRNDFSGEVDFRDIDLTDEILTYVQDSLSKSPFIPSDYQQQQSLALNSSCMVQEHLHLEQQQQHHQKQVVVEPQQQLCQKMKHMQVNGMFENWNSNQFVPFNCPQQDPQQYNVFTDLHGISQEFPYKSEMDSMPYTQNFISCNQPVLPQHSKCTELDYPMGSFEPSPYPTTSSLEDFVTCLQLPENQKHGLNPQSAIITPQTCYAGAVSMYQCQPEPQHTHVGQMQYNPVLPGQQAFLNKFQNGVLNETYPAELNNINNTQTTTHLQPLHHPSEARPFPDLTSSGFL
Sequence of Peroxisome proliferator-activated receptor gamma (Homo sapiens) (P37231 whole entry, looked up): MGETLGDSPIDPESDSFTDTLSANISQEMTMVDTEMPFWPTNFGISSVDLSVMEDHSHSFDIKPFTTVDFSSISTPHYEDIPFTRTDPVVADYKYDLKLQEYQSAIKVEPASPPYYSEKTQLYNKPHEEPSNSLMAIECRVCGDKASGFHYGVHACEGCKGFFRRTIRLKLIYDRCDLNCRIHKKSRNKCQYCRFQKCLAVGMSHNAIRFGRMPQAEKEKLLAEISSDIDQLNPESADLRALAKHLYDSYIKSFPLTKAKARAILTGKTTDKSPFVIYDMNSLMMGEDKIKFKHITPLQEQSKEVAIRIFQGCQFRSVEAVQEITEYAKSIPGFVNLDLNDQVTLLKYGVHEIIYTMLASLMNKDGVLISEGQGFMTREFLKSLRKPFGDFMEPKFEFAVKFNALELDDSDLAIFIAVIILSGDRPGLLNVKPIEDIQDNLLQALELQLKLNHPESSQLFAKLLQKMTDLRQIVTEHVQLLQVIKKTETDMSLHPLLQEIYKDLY

CCOC(=O)CC(CC(=O)OCC)(OC(C)=O)C(=O)OCC
inactive: [1] | [2] | [3] | [4] | [5] | [6] | [7] | [8]

O=C1OC(=O)c2cc(Oc3ccc4c(c3)C(=O)OC4=O)ccc21
inactive: [1] | [2] | [3] | [9] | [5] | [6] | [7] | [10] | [8]

CCOC(=O)CCc1ccccc1
inactive: [1] | [2] | [3] | [9] | [5] | [6] | [7] | [10] | [8]

COC(=O)CCC(=O)O
inactive: [1] | [2] | [3] | [4] | [9] | [6] | [7] | [10] | [8]

CCCCCC(=O)OCC
inactive: [1] | [2] | [3] | [4] | [9] | [6] | [7] | [8]

CCCOC(=O)CCCCC(=O)OCCC
inactive: [1] | [2] | [3] | [9] | [5] | [6] | [7] | [10] | [8]

CC(=O)c1ccc2c(c1)CCCC2
inactive: [1] | [2] | [3] | [9] | [5] | [6] | [7] | [10] | [8]

CO[Si](CCCS)(OC)OC
inactive: [1] | [2] | [3] | [4] | [9] | [6] | [7] | [10] | [8]

CCCCCCCCCCCCCC(=O)OC
inactive: [1] | [2] | [3] | [9] | [5] | [6] | [7] | [10] | [8]

CC(C)COC(=O)CC(C(=O)OCC(C)C)S(=O)(=O)O (stereo not given)
inactive: [1] | [2] | [3] | [4] | [9] | [7] | [10] | [8]

C=COCCOCCOC=C
inactive: [1] | [2] | [3] | [4] | [9] | [6] | [7] | [10] | [8]

CCC(O)C(C)(C)C (stereo not given)
inactive: [1] | [2] | [3] | [9] | [5] | [6] | [7] | [10] | [8]

CCCCCCCCCOCC1CO1 (stereo not given)
inactive: [1] | [2] | [3] | [4] | [9] | [6] | [8]

CCN(CCC#N)c1ccccc1
inactive: [1] | [2] | [3] | [4] | [9] | [6] | [7] | [10] | [8]

C=CCOCC(O)CCl (stereo not given)
inactive: [1] | [2] | [3] | [4] | [9] | [6] | [7] | [8]

C=C(C)C(=O)OC1CC(C)CC(C)(C)C1 (stereo not given)
inactive: [1] | [2] | [3] | [4] | [9] | [6] | [8]

FC(F)(F)c1ccc(Cl)cc1Cl
inactive: [1] | [2] | [3] | [9] | [5] | [6] | [7] | [10] | [8]

C[C@H](CCC(=O)NCC(=O)O)[C@H]1CC[C@H]2[C@@H]3[C@H](O)C[C@@H]4C[C@H](O)CC[C@]4(C)[C@H]3C[C@H](O)[C@]12C
inactive: [1] | [2] | [3] | [4] | [9] | [6] | [7] | [10] | [8]

CC(=O)/C=C/c1ccco1
inactive: [1] | [2] | [3] | [9] | [5] | [6] | [7] | [10] | [8]

NS(=O)(=O)c1ccccc1OC(F)(F)F
inactive: [1] | [2] | [3] | [4] | [9] | [6] | [7] | [10] | [8]

BrC/C=C/CBr
inactive: [1] | [2] | [3] | [4] | [9] | [6] | [8]

Nc1cc(S(=O)(=O)O)ccc1S(=O)(=O)O
inactive: [1] | [2] | [3] | [4] | [9] | [6] | [7] | [10] | [8]

O=C(O)c1ccccc1C(=O)OCc1ccccc1
inactive: [1] | [2] | [3] | [9] | [5] | [6] | [7] | [10] | [8]

CCC(=O)c1ccc(O)cc1
inactive: [1] | [2] | [3] | [4] | [9] | [6] | [7] | [10] | [8]

CN(C)CCCNCCC#N
inactive: [1] | [2] | [3] | [9] | [5] | [6] | [7] | [10] | [8]

CN=C(NC#N)NCCSCc1csc(N=C(N)N)n1
inactive: [1] | [2] | [3] | [9] | [5] | [7] | [8]

CC(=O)Nc1ncc([N+](=O)[O-])s1
inactive: [1] | [2] | [3] | [9] | [6] | [7] | [10] | [8]

Cc1nc2ccccc2c(=O)o1
inactive: [1] | [2] | [3] | [9] | [5] | [6] | [7] | [8]

CC1(N)CCC(C(C)(C)N)CC1 (stereo not given)
inactive: [1] | [2] | [3] | [9] | [5] | [6] | [10] | [8]

CCCCCCCCOC(C)=O
inactive: [1] | [2] | [3] | [9] | [5] | [7] | [8]

O=c1cc(O)c(Cl)c[nH]1
inactive: [1] | [2] | [3] | [9] | [6] | [7] | [10] | [8]

CC(C)(C)c1ccc(C=O)cc1
inactive: [1] | [2] | [3] | [9] | [5] | [6] | [10] | [8]

COc1cc2c3cc1Oc1cc(ccc1O)C[C@@H]1c4c(cc(OC)c(O)c4Oc4ccc(cc4)C[C@@H]3N(C)CC2)CC[N+]1(C)C
inactive: [1] | [2] | [3] | [9] | [5] | [6] | [7] | [8]

COC(/C=C(\C)CCC=C(C)C)OC
inactive: [1] | [2] | [3] | [9] | [6] | [7] | [10] | [8]
